# Source: publication PMC5540273 (PLoS ONE, 2017)
# Legend:
# Conditions in all cases: concentration: 1 μM, replicates: in singlicate; n = 1
# HIPK2 = test system: HIPK2
# HIPK3 = test system: HIPK3
# HIPK4 = test system: HIPK4
# HPK1 = test system: HPK1
# HUNK = test system: HUNK
# ICK = test system: ICK
# IGF1R = test system: IGF1R
# IKK-alpha = test system: T1, IKK-alpha
# T1 construct: gene CHUK
# IKK-beta = test system: T2, IKK-beta
# T2 construct: gene IKBKB
# IKK-epsilon = test system: T3, IKK-epsilon
# T3 construct: gene IKBKE
# INSRR = test system: INSRR
# INSR = test system: INSR
# IRAK1 = test system: IRAK1
# IRAK3 = test system: IRAK3
# IRAK4 = test system: IRAK4
# ITK = test system: ITK
# [1] = test system: JAK1(JH1domain-catalytic)
# [2] = test system: JAK1(JH2domain-pseudokinase)
# [3] = test system: JAK2(JH1domain-catalytic)
# [4] = test system: JAK3(JH1domain-catalytic)
# 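Further: KINOMEscan kinase panel screen.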
SMILES,%Inh (HIPK2) [%],%Inh (HIPK3) [%],%Inh (HIPK4) [%],%Inh (HPK1) [%],%Inh (HUNK) [%],%Inh (ICK) [%],%Inh (IGF1R) [%],%Inh (IKK-alpha) [%],%Inh (IKK-beta) [%],%Inh (IKK-epsilon) [%],%Inh (INSRR) [%],%Inh (INSR) [%],%Inh (IRAK1) [%],%Inh (IRAK3) [%],%Inh (IRAK4) [%],%Inh (ITK) [%],%Inh [1] [%],%Inh [2] [%],%Inh [3] [%],%Inh [4] [%]
O=C(Nc1ccccc1F)NC1CCN(c2ccnc(Nc3ccc(F)cc3)n2)C1 (stereo not drawn) [GSK1379722],0,10,0,42,24,100,100,24,23,0,0,0,34,14,14,12,12,0,8,0
Cc1ccc(C)c(NC(=O)NCCNc2ccnc(Nc3ccc(F)cc3)n2)c1 [GSK1379878],0,0,0,28,0,0,0,0,0,9,0,0,0,0,0,0,0,0,1,0
Cc1cccc(-c2nc(Nc3ccc4[nH]nnc4c3)c3ccccc3n2)n1 [GW867587],0,0,0,0,37,0,0,0,0,0,0,0,0,0,0,0,0,52,22,0
Oc1ccc2ncnc(Nc3ccc(OCc4ccccc4)cc3)c2c1 [GI262866],58,6,0,41,8,7,0,7,16,0,18,0,0,0,5,4,12,0,0,0
Nc1nc(-c2cccnc2)c(-c2ccnc3ccccc23)s1 [GW684083],0,0,0,28,0,0,13,20,0,21,0,2,42,16,1,15,6,0,0,0
O=C(Nc1ccccc1)Nc1ccc(Oc2ccc3nccn3n2)cc1,0,0,4,0,9,0,0,0,0,0,1,0,0,0,0,20,28,2,8,0
CCn1c(-c2ccncc2)nc2cnccc21 [SB-735216],18,24,15,0,27,10,0,20,23,10,0,7,6,0,17,0,15,12,10,0
COc1ccc(Nc2nccc(N3CCC(NC(=O)c4cccc(NC(C)=O)c4)C3)n2)cc1 (stereo not drawn) [GSK1379732],13,0,0,43,28,0,0,0,0,19,0,0,24,0,0,0,15,0,22,0
c1ccc(-c2ccc3c(-c4ccnc(Nc5ccc6c(c5)OCCO6)n4)cnn3n2)cc1 [GW818941],0,0,21,47,0,8,9,21,14,6,11,3,8,42,6,9,14,0,11,0
Clc1cccc(-c2nc(Nc3ccncc3)c3ccccc3n2)c1 [GW873004],25,2,22,0,53,0,0,0,0,0,4,0,7,9,0,21,0,16,0,13
O=C(CCO)NCCn1ccc2ncnc(Nc3ccc(Oc4cccc(C(F)(F)F)c4)c(Cl)c3)c21,0,0,0,7,0,0,0,0,0,0,0,0,0,0,0,0,0,36,0,0
CN1CCC(n2cnc(-c3ccc(F)cc3)c2-c2ccnc(NC3CCNCC3)n2)CC1 [SB-229482],45,0,0,27,0,45,0,0,0,0,0,0,20,0,4,0,0,0,18,0
Cn1ccc2ncnc(Nc3ccc(Oc4cccc(Cl)c4)c(Cl)c3)c21,37,22,3,2,0,12,0,3,7,11,0,16,27,6,27,23,16,0,15,4
Cl.O=S(=O)(c1cccc(F)c1)c1ccc(Nc2ncnc3cc(Br)sc23)cc1Cl [GSK306886],0,23,0,29,57,0,0,0,41,0,0,13,32,0,0,0,15,0,2,0
Fc1cccc(COc2ccc(Nc3ncnc4cc[nH]c34)cc2Cl)c1,27,40,9,0,8,5,5,5,23,39,0,0,6,0,4,13,0,36,19,0
COc1cc2c(Nc3cccc(NC(=O)c4ccccc4)c3)ncnc2cc1OCCCN1CCOCC1 [GSK223810],0,0,7,55,0,0,0,0,0,19,7,10,0,41,0,9,0,0,4,0
Nc1nc(-c2ccc3c(N)n[nH]c3c2)cc(N2CCC[C@@H](C(=O)Nc3ccccc3)C2)n1.O=C(O)C(F)(F)F.O=C(O)C(F)(F)F [GSK2288359],0,6,1,32,0,12,100,0,0,29,0,9,0,0,0,0,14,23,100,0
N#Cc1ccc(Oc2ccc(Nc3ncnc4cc[nH]c34)cc2Cl)cc1,32,10,4,0,1,0,0,2,17,12,0,0,16,3,13,9,12,25,19,4
CS(=O)(=O)CCNCc1nc(-c2ccc3ncnc(Nc4ccc(OCc5cccc(F)c5)c(Cl)c4)c3c2)cs1.Cl [GW583340],0,0,0,33,0,0,0,3,6,7,0,1,0,0,5,0,24,0,0,0
COc1ccc(NC(=O)Nc2ccc(C)c(-c3ccc(C(=O)Nc4ccncc4)cc3)c2)cc1 [GSK1398475],0,4,0,47,7,0,0,0,0,0,0,30,0,0,0,9,11,0,0,0
Nc1n[nH]c2nnc(-c3ccccc3)cc12 [SB-517389],55,83,0,35,32,6,0,6,23,22,0,0,22,0,25,13,13,8,42,0
